Measured values as given in PubChem BioAssay AID1224921 (Broad Institute, 2016).
Screen size: about 1,400 compounds; about 350 (25%) were called active. Roughly 2% stayed inconclusive and do not appear here. The rule behind the calls is not given here. These entries were drawn from the full list. Entries with a potency or affinity are not part of this list.

Experiment: inhibitors of Clostridioides difficile proliferation – 4-point retest, confirmation (AID 1224921);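 note: plate controls were DMSO wells for no effect and levofloxacin 16 µg/mL wells for full effect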
Conditions: Clostridioides difficile clinical isolate growth, OD600, 24 h, active compounds read low; at 30 µM unless noted

Max activity, inactive:
C[C@@H]1CN([C@H](C)CO)C(=O)Cc2cc(NS(C)(=O)=O)ccc2O[C@@H]1CN(C)Cc1ccc(-c2ccccc2)cc1 52.1%
O=C(C[C@@H]1C[C@@H]2c3cc(NC(=O)Nc4ccc(C(F)(F)F)cc4)ccc3O[C@@H]2[C@H](CO)O1)NCc1ccccn1 -9.23% [at 1.95 µM]
CCCC(=O)Nc1ccc2c(c1)OC[C@@H](C)N(CCc1ccccc1)C[C@H](C)[C@H](OC)CN(C)C2=O -4.85% [at 1.95 µM]
C[C@H](CO)N1C[C@H](C)[C@H](CN(C)Cc2cccnc2)Oc2cc(C3=CCCCC3)ccc2S1(=O)=O 37%
O=C(C[C@H]1C[C@H]2c3cc(NC(=O)Nc4ccc(F)cc4)ccc3O[C@H]2[C@@H](CO)O1)NC1CCCC1 -13.7% [at 8 µM]
C[C@@H]1CN([C@H](C)CO)C(=O)c2ccccc2-c2ccccc2CO[C@@H]1CN(C)S(=O)(=O)c1ccsc1 12% [at 1.95 µM]
COc1ccc(S(=O)(=O)Nc2ccc3c(c2)CC(=O)N([C@@H](C)CO)C[C@@H](C)[C@H](CN(C)CC2CCCCC2)O3)cc1 25.5%
COc1ccccc1S(=O)(=O)N[C@@H]1C=C[C@H](CC(=O)N2CCCCC2)O[C@@H]1CO -6.91% [at 0.5 µM]
C[C@@H]1CN([C@H](C)CO)C(=O)c2cccc(NC(=O)Nc3ccc(C(F)(F)F)cc3)c2O[C@H]1CN(C)S(=O)(=O)c1ccc(Cl)cc1 33.1%
C[C@H]1CCCCO[C@H](CN(C)S(=O)(=O)c2cn(C)cn2)[C@@H](C)CN([C@@H](C)CO)C(=O)c2cc(NC(=O)CCCN(C)C)ccc2O1 5.89% [at 8 µM]
C[C@@H]1CN([C@@H](C)CO)C(=O)c2cccc(NC(=O)Nc3ccc(C(F)(F)F)cc3)c2O[C@H]1CN(C)S(=O)(=O)c1ccc(Cl)cc1 49.8%
C[C@H](CO)N1C[C@H](C)[C@@H](CN(C)S(=O)(=O)c2cn(C)cn2)OCCCC[C@H](C)Oc2ccc(NC(=O)Nc3cccc4ccccc34)cc2C1=O 18.8%
CC(C)NC(=O)Nc1ccc2c(c1)CC(=O)N([C@H](C)CO)C[C@@H](C)[C@@H](CN(C)Cc1ccc(-c3ccccc3)cc1)O2 54.7%
C[C@@H]1CN([C@H](C)CO)S(=O)(=O)c2ccc(C3=CCCCC3)cc2O[C@H]1CN(C)Cc1cccnc1 53.5%
CC(C)C#Cc1ccc2c(c1)O[C@@H](CN(C)Cc1ccncc1)[C@@H](C)CN([C@H](C)CO)S2(=O)=O 30.4%
COc1ccc(NC(=O)O[C@H]2[C@H](OC(=O)Nc3ccccc3)[C@H](OC(=O)Nc3ccccc3)[C@@H](OC)O[C@@H]2CO)cc1 32.3%
C[C@H](NC(=O)N(C)C[C@@H]1OCc2ccccc2-c2c(n(C)c3ccccc23)C(=O)N([C@H](C)CO)C[C@H]1C)c1ccccc1 18.8%
CC(=O)N(C)C[C@H]1Oc2ncc(-c3ccc(C(=O)N(C)C)cc3)cc2C(=O)N([C@H](C)CO)C[C@H]1C -8.17%
CO[C@@H]1CN(C)C(=O)c2ccc(NC(=O)Nc3ccc4c(c3)OCO4)cc2OC[C@@H](C)NC[C@@H]1C 10.6%
COCC(=O)Nc1ccc2c(c1)C(=O)N(C)C[C@@H](OC)[C@H](C)CN[C@H](C)CO2 -10.3% [at 1.95 µM]
COc1ccc(CN(C)C[C@H]2OCCCC[C@@H](C)Oc3ccc(NC(=O)Nc4ccc5c(c4)OCO5)cc3C(=O)N([C@@H](C)CO)C[C@@H]2C)cc1 44.6%
C[C@@H]1CN([C@@H](C)CO)C(=O)c2ccccc2-c2ccccc2CO[C@H]1CN(C)S(=O)(=O)c1ccsc1 36%
C[C@@H](C(=O)N(C)C[C@H]1OCc2ccccc2-c2ccccc2C(=O)N([C@@H](C)CO)C[C@@H]1C)c1ccccc1 -9.53% [at 8 µM]
C[C@@H]1CCCCO[C@H](CN(C)S(=O)(=O)c2ccc(Cl)cc2)[C@H](C)CN([C@@H](C)CO)C(=O)c2cc(N(C)C)ccc2O1 25.4%
O=C(N[C@H]1C=C[C@@H](CC(=O)N2CCOCC2)O[C@H]1CO)c1cccc(F)c1 9.04%
C[C@@H]1CN([C@H](C)CO)C(=O)c2cc(C#C[C@@H](C)O)cnc2O[C@@H]1CN(C)Cc1ccc(-c2ccccc2)cc1 -9.01% [at 1.95 µM]
C[C@@H]1CCCCO[C@@H](CN(C)CC2CC2)[C@H](C)CN([C@H](C)CO)C(=O)c2cc(NC(=O)Nc3cccc4ccccc34)ccc2O1 12.9%
COCC(=O)Nc1ccc2c(c1)C(=O)N(C)C[C@@H](OC)[C@H](C)CN(C(=O)CN1CCOCC1)[C@H](C)CO2 -15.1% [at 2.1 µM]
C[C@H]1CN([C@@H](C)CO)C(=O)c2cc(NC(=O)CCC(F)(F)F)ccc2O[C@H]1CN(C)Cc1ccc(-c2ccccc2)cc1 46.6%
CO[C@H]1CN(C)C(=O)c2cc(NC(=O)Nc3cccc(F)c3)ccc2OC[C@H](C)N(C)C[C@H]1C -7.19% [at 0.5 µM]
COc1ccc([Si](C)(C)[C@H]2[C@H](CCO)O[C@@]3(C(=O)N(C)c4ccccc43)[C@@H]2C)cc1 12.6% [at 8 µM]
CCCC#Cc1ccc2c(c1)O[C@@H](CN(C)Cc1ccncc1)[C@H](C)CN([C@H](C)CO)S2(=O)=O 15.9%
COc1cccc(S(=O)(=O)Nc2ccc3c(c2)[C@H]2C[C@@H](CC(=O)NC4CCCCC4)O[C@@H](CO)[C@H]2O3)c1 -11.1% [at 1.95 µM]
O=C(C[C@H]1C[C@H]2c3cc(NC(=O)Nc4ccc(C(F)(F)F)cc4)ccc3O[C@H]2[C@@H](CO)O1)NC1CCCCC1 -14.7% [at 1.95 µM]
COc1ccc(S(=O)(=O)N(C)C[C@@H]2Oc3ccc(NC(=O)CCCN(C)C)cc3CC(=O)N([C@@H](C)CO)C[C@H]2C)cc1 -7.02% [at 1.95 µM]
CCC(=O)Nc1ccc2c(c1)C(=O)N(C)C[C@@H](OC)[C@@H](C)CN[C@@H](C)CO2 6.81% [at 0.5 µM]
CO[C@H]1CN(C)C(=O)c2cc(NC(=O)Nc3ccc(F)cc3)ccc2OC[C@@H](C)NC[C@@H]1C -7.9% [at 0.5 µM]
CO[C@H]1CN(C)C(=O)c2cc(NC(=O)Nc3ccc(F)cc3)ccc2OC[C@H](C)NC[C@@H]1C -22.1%
CO[C@@H]1CN(C)C(=O)c2cc(NC(=O)Nc3ccc(F)cc3)ccc2OC[C@H](C)NC[C@H]1C -13.4% [at 1.95 µM]
CO[C@@H]1CN(C)C(=O)c2ccc(NC(=O)Nc3ccc4c(c3)OCO4)cc2OC[C@H](C)NC[C@H]1C -8.6% [at 0.5 µM]
C[C@@H]1CN([C@H](C)CO)C(=O)c2cc(NC(=O)Nc3ccc4c(c3)OCO4)ccc2O[C@H]1CN(C)Cc1ccccc1 22.6%
COc1ccc(NC(=O)N[C@H]2C=C[C@@H](CC(=O)NC3CCCCC3)O[C@H]2CO)cc1 -14.6% [at 1.95 µM]
COc1ccc(CN(C)C[C@H]2OCCCC[C@@H](C)Oc3ccc(NC(=O)Nc4ccc(F)cc4)cc3C(=O)N([C@@H](C)CO)C[C@@H]2C)cc1 19.8% [at 8 µM]
COCC#Cc1ccc2c(c1)O[C@H](CN(C)C)[C@@H](C)CN([C@H](C)CO)S2(=O)=O 7.09%
CO[C@H]1CN(C)C(=O)c2cc(NC(=O)c3ccccc3)ccc2OC[C@@H](C)N(C)C[C@@H]1C -8.25% [at 8 µM]
C[C@@H]1CN([C@@H](C)CO)C(=O)c2c(c3ccccc3n2C)-c2ccccc2CO[C@@H]1CN(C)S(=O)(=O)c1cccc(F)c1 6.96% [at 8 µM]
C[C@H](CO)N1C[C@H](C)[C@H](CN(C)C(=O)[C@H](C)c2ccccc2)OCc2ccccc2-c2ccccc2C1=O 12.5% [at 1.95 µM]
C[C@@H]1CN([C@H](C)CO)C(=O)c2cccc(NC(=O)Nc3ccc(C(F)(F)F)cc3)c2O[C@H]1CN(C)C(=O)Nc1ccccc1 25.7% [at 8 µM]
C[C@@H]1CN([C@H](C)CO)C(=O)c2cccc(NC(=O)Nc3ccc(C(F)(F)F)cc3)c2O[C@@H]1CN(C)C(=O)Nc1cccc2ccccc12 40.5% [at 1.95 µM]
C[C@H](CO)N1C[C@H](C)[C@@H](CN(C)C(=O)Nc2ccccc2)Oc2c(NC(=O)Nc3ccc(C(F)(F)F)cc3)cccc2C1=O 46.6% [at 8 µM]
C[C@@H]1CN([C@@H](C)CO)C(=O)c2cccc(NC(=O)Nc3ccc(C(F)(F)F)cc3)c2O[C@H]1CN(C)C(=O)Nc1cccc2ccccc12 30.6% [at 1.95 µM]
C[C@@H]1CN([C@@H](C)CO)C(=O)c2cccc(NC(=O)Nc3ccc(C(F)(F)F)cc3)c2O[C@H]1CN(C)C(=O)Nc1ccccc1 29.3%
C[C@H]1CN([C@@H](C)CO)S(=O)(=O)c2ccc(-c3ccccc3F)cc2O[C@@H]1CN(C)Cc1ccncc1 27%
C[C@H](CO)N1C[C@H](C)[C@@H](CN(C)C(=O)C2CCCCC2)Oc2ncc(-c3ccccc3F)cc2C1=O -11.4% [at 8 µM]
C[C@H]1CN([C@@H](C)CO)C(=O)Cc2cc(NS(C)(=O)=O)ccc2O[C@H]1CN(C)Cc1ccccc1 10.4%
